We go through 106 compounds from ChEMBL document CHEMBL4513216, “Probing the Open Global Health Chemical Diversity Library for Multistage-Active Starting Points for Next-Generation Antimalarials” (ACS Infect Dis, 2020).

The campaign covered roughly 69,000 compounds. About 8,600 (12%) showed an effect of 50% or more. Shown is part of a subset that was picked to be rich in strong results.

The test system of this experiment is Plasmodium berghei. As to the kind of experiment: Screen against P. berghei liver stage (PbLuc), transformed with Luciferase, at 10uM. Conditions: tested at 10 uM. The experiment is classed as functional, HepG2.
Take `Cc1ncsc1-c1nnc(C2CCN(CC3CCCCC3)CC2)o1`: the INHIBITION was determined as -18.4%.

Turning to `COCCC(=O)N1CC[C@@H](N2CCOCC2)[C@@H]1Cc1ccccc1`, the INHIBITION is given as 38.1%. With `c1cc(CN2CC[C@@H]3CN(c4cncnc4)C[C@@H]3C2)ccn1` the figure was 27.6%.

Consider `COCCN(CCOC)C(=O)c1cccc(Cn2nc(C)cc2C)c1`, for which the INHIBITION turned out to be 11.1%.

Consider `O=C1[C@@H]2CCN(Cc3ccncc3)C[C@@H]2OCCN1c1ccccc1`, for which the INHIBITION is 55.2%.

As for `CCN(C(=O)CN1CCCC1Cc1ccccc1)c1ccccc1` (stereo unspecified), the INHIBITION is listed as 75.7%.

`CNC(=O)[C@H]1C[C@H]2CN(Cc3ccccc3)C[C@@H]1O2`: the INHIBITION is recorded as 1.7%. Regarding `O=C(NCCN1CCNC1=O)c1cnc(-c2cccnc2)nc1`, the INHIBITION is reported as 15.64%. Under `CN1CCC(c2n[nH]cc2-c2ccnc(N)c2)C1` (stereo unspecified) stands 16.05%; under `CC(C1CCN(Cc2cnn(C)c2C2CC2)CC1)N1CCCC1` (stereo unspecified), 40.9%. With `CN(Cc1nc(Cc2cccc(C(F)(F)F)c2)no1)C(C1CC1)C1CC1`, the INHIBITION turned out to be 27.6%. Under `CCN(C(=O)CN1CCCC1c1ccc(OC)cc1)c1ccccc1` (stereo unspecified) stands -47.9%; under `CC(=O)Nc1ncc(S(=O)(=O)Nc2cccc(C)c2)s1`, 27.5%. With `CC(NC(=O)NCCNc1cnccn1)c1cccs1` (stereo unspecified) the figure was -0.847%; with `COc1c(NC(=O)N(C)CCOc2ccccc2)c(C)nn1C`, -24.6%. Under `COc1ccc2c3c1CN(C(C)=O)CC3=CC(C)(C)CO2` stands 52.5%; under `CCc1cc(CNC(=O)NCc2ccc(N3CCCCC3)cc2)on1`, 51.1%; under `COC1COC2(CCN(C(=O)c3cscn3)CC2)C1` (stereo unspecified), 53.9%. On to `CCO[C@@H]1CC[C@H]2[C@H]1OCCN2S(=O)(=O)C1CC1`, for which the INHIBITION was found to be 2.59%. For `O=C(CCn1cccn1)N1C[C@H]2CC[C@@H](C1)N(Cc1ccccn1)C2=O`, the INHIBITION came to 8.47%. Under `O=C(O)c1nnn(-c2ccc(Cl)c(C(F)(F)F)c2)c1-c1ccncc1` stands -5.59%; under `CCS(=O)(=O)N1CCc2ccc(NC(=O)Nc3ccccc3)cc21`, 88.5%; under `COCC(=O)N1CCC2(CC1)CC(=O)N(Cc1ccc(Cl)cc1)C2`, 14%. Turning to `CCC(=O)c1ccc(OCC(=O)NCC2CC(CC)=NO2)cc1` (stereo unspecified), the INHIBITION worked out at 52.6%. With `CC(C)CN1CCCC1c1ccc(C(=O)Nc2cn(C)nn2)s1` (stereo unspecified) the figure was 47.9%; with `CC1CN(C)c2ccccc2CN1C(=O)NCc1ccon1` (stereo unspecified), 4.6%. Under `O=C(NCCNc1cnccn1)N1CCCCCC1` stands 47%; under `CC(C)CNC(=O)c1[nH]nc(C2CC2)c1Br`, -7.46%; under `CCN(Cc1cccc2c1OCO2)C(=O)NC1CC1`, 36.4%. Under `CCN(CC1CCOCC1)C(=O)C1CC(=O)N(Cc2cccnc2)C1` (stereo unspecified) stands 53.2%.

As for `COC(=O)CNC(=O)c1ccn(-c2ccc(Cl)c(Cl)c2)n1`, the INHIBITION is listed as 51.6%. As to `CC(C)(C)CN(CCC#N)C(=O)Nc1cccc(N2CCNC2=O)c1`, the INHIBITION was found to be -45.2%. Turning to `Cc1ccc(F)c(C(=O)NC2CCC(N3C(=O)CCC3=O)CC2)c1` (stereo unspecified), the INHIBITION was -35%. As to `CN1CCC(c2cccc(-c3ccc(C(=O)O)cc3)n2)CC1`, the INHIBITION is on record as 15.5%. In the case of `CC(=O)N1CCC(c2nnc3ccc(C(=O)NC(C)C)cn23)C1` (stereo unspecified), the INHIBITION is 42.6%. Under `CN(Cc1csc(-c2cccs2)n1)Cc1ncccc1C(=O)O` stands 5.91%; under `Fc1ccc(-c2nc(CN3CCOC(Cn4cccn4)C3)co2)cc1` (stereo unspecified), 58%; under `CC(C)(C)C(=O)N1CCC(c2cnc(-c3cn[nH]c3)cn2)CC1`, 3.62%. Take `Cc1cc(C2CCCN2Cc2ccc(S(=O)(=O)N(C)C)o2)on1` (stereo unspecified): the INHIBITION came out at 5.9%.

As to `Cc1cccc(CC(=O)NS(=O)(=O)c2ccc(F)c(F)c2)c1`, the INHIBITION came to 23.5%. With `CN1CC(=O)N(c2ccccc2)CC12CCN(Cc1nccn1C)C2` (stereo unspecified) the figure was 7.31%; with `CCc1nc(NC(=O)N(C)Cc2ccoc2)nn1C`, 63.6%. With `Cc1nc2c(c(NC3CC3)n1)CCN(C(=O)C(C)(C)O)CC2`, the INHIBITION worked out at 20.5%. `CCC(C)Nc1ccc2c(c1)C1(CCOCC1)C(=O)N2c1ccccc1` (stereo unspecified): the INHIBITION is 10.5%.

For `CCS(=O)(=O)N1C[C@@H](O)[C@H](Oc2cccc(F)c2)C1`, the INHIBITION was found to be -18.8%.

With `c1ccc(C2CCCN(Cc3cc4n(n3)CCNC4)CC2)cc1` (stereo unspecified), the INHIBITION was found to be 18.4%. For the compound `COC(=O)c1ncccc1N1CCCCC1`, the INHIBITION was 89.1%. With `Cn1nc(CNC(=O)c2ccc(OC(F)(F)F)cc2)c2c1CCOC2` the figure was -6.42%; with `COCC(=O)Nc1ccc(Sc2nncn2C)c(Cl)c1`, 31.7%. Under `CN(C)C(=O)C1(c2cnccn2)CCCN1C(=O)Cc1ccccc1` (stereo unspecified) stands 28.475%. Under `CCc1nnc2n1CCN(CC(=O)Nc1cc(C)nn1C)C2` stands 45.6%; under `Cc1cc(C)n(CC2CCCN2CC(=O)N(C)CCC#N)n1` (stereo unspecified), 36.1%.

With `CO[C@@H]1CO[C@@]2(CCCN(C(=O)C3CC=CC3)C2)C1`, the INHIBITION amounted to 53%. With `CCOc1ncccc1NC(=O)N1CCN(CC(=O)NC)CC1` the figure was -22.91%; with `Cc1ccc(C(=O)N2CCO[C@H]3[C@H](OCc4ccccn4)CC[C@@H]32)o1`, -31.3%; with `Cc1cccc(CC(=O)N2CCOCC2c2c(C)n[nH]c2C)c1` (stereo unspecified), 53.8%.

`CCOCC1CN(CC2CC2)Cc2nn(CC3CC3)cc21` (stereo unspecified): the INHIBITION came to 29%. Under `Cc1ccccc1OCC(=O)N1CC[C@]2(C[C@@H](OCC3CC3)CO2)C1` stands -0.813%; under `O=c1[nH]nc(CCCN2CCOCC2)n1Cc1cccc(F)c1`, 10.3%; under `Cc1ccc(C(=O)NC2CCN(S(C)(=O)=O)CC2)c(=O)[nH]1`, 47.7%.

For the compound `COc1ccc(Br)cc1S(=O)(=O)N(C)Cc1ccc(N(C)C)cc1`, the INHIBITION worked out at 5.76%. Under `COCCN1CCC2(CC1)CN(C(C)=O)c1ccc(C)cc12` stands -33%; under `Cc1nn(C)c2nc(N3CCN(Cc4nccn4C)CC3)sc12`, 37.6%. For the compound `CCN1CCc2nc(N3CCOCC3)nc(NC(C)C)c2C1`, the INHIBITION is 24%.

With `OCCOc1ccccc1CN1CCCC(O)(CO)C1` (stereo unspecified), the INHIBITION stood at 66.5%.

As for `NC(=O)CN1CCCN(C(=O)Cc2ccc3ccccc3c2)CC1`, the INHIBITION was -9.98%.

As to `O=C(COCC(F)(F)C(F)F)N1CCC2(CCCN(CC3CC3)C2=O)C1` (stereo unspecified), the INHIBITION stood at 27.8%. Turning to `O=C(Cc1ccc2c(c1)CCCC2)NCCc1ccccn1`, the INHIBITION was 70.7%.

As for `CC(C)CCNC(=O)c1ccc2c(=O)n(-c3ccccc3)cnc2c1`, the INHIBITION is recorded as 1.8%. Regarding `CCN(c1ccc(C(=O)N2CCC(C(N)=O)CC2)cc1)S(=O)(=O)CC`, the INHIBITION is 47.3%. With `CC(C(=O)Nc1ncccn1)N1CCc2[nH]nc(C(F)(F)F)c2C1` (stereo unspecified) the figure was -17.9%; with `O=C(c1cnccn1)N1CCc2c(COCC3CC3)cncc2C1`, 39.2%; with `COCc1cnc2n1CCN(C(=O)c1cn(C)c3ccccc13)C2C` (stereo unspecified), 16.8%. As for `O=C(Cn1ccc2ccccc21)NCc1ccc(C(=O)O)cc1`, the INHIBITION is reported as 15.8%. Consider `CN(Cc1cc2n(n1)CCNC2)Cc1n[nH]c2c1CCCCC2`, for which the INHIBITION is recorded as 44.3%.

Turning to `C=c1ncsc1=C1NC(c2cccc(CN3CCOCC3)c2)=NO1`, the INHIBITION is reported as 12.6%. Under `CNC(=O)NC(=O)C(C)N1CCN(C2CCCC2)CC1` (stereo unspecified) stands 28.7%; under `COc1ccc(CC(=O)N2CCCC2Cn2cc(C)cn2)c(OC)c1` (stereo unspecified), 43.2%.

With `CCC(CNC1CCN(C(=O)N(C)C)CC1)Oc1ccccc1C` (stereo unspecified), the INHIBITION was found to be 18.2%.

Consider `O=C(NC1CC1)N1CCCC2(CCCCN2)C1` (stereo unspecified), for which the INHIBITION was found to be 13.7%.

For the compound `NCC1CCCCN1C(=O)Cc1cccc(Cl)c1` (stereo unspecified), the INHIBITION was determined as 19%.

Consider `Cc1ccccc1N1CCCN(CC2(O)CCCNC2)CC1` (stereo unspecified), for which the INHIBITION came to 39.9%. With `NC(=O)C1CCN(C(=O)NCCOc2ccc3c(c2)OCO3)C1` (stereo unspecified) the figure was -69.3%; with `CCCNC(=O)C1CCN(CC(O)c2ccc(C(F)(F)F)cc2)CC1` (stereo unspecified), 51.6%. With `O=C(c1ccncc1)N1C[C@@H]2OCCN(CCN3CCCC3)[C@@H]2C1` the figure was 32.2%; with `O=C(C1CCCC1)N1CCCC(c2nc(O)cc(-c3ccncc3)n2)C1` (stereo unspecified), 18.3%. On to `Cn1cc(NS(=O)(=O)c2ccc(OC(F)(F)F)cc2)ccc1=O`, for which the INHIBITION stood at 84.6%.

Regarding `Cc1ccc(C(=O)N(CCC#N)Cc2ccccn2)cc1C`, the INHIBITION stood at 5.48%. With `O=C(Cc1ccc2c(c1)CCO2)N1CCN(c2nccs2)CC1` the figure was 9.14%; with `CC(C)(C)OC(=O)N1CCN(c2ccc(F)cc2)CC1C(=O)O` (stereo unspecified), -5.8%.

Regarding `COc1cccc(-c2ccc3nc(C4CCN(C(C)=O)CC4)nn3c2)c1`, the INHIBITION stood at 56.4%.

For `O=C(Cn1cc(I)cn1)NCC1CCC1`, the INHIBITION is 27.5%.

As to `Cc1ccccc1CNC(=O)N1CCC(n2cncn2)CC1`, the INHIBITION came out at 4.52%. With `COc1ncccc1CN1C[C@H]2CCN(c3ccc(C)nn3)C[C@H]2C1` the figure was 41.4%; with `CC(C)(C)CC(NC(=O)N1CCS(=O)(=O)CC1)C(F)(F)F` (stereo unspecified), -47.8%; with `CC(C)N1CCCC(C(=O)N2CCN(c3nsc4ccccc34)CC2)C1` (stereo unspecified), 58.5%. With `Cc1ccccc1C1(CNC(=O)NCCc2nnc3n2CCC3)CC1` the figure was -25.3%. Take `CCN1C(=O)C2(CCOCC2)c2cc(NC(=O)c3cnccn3)ccc21`: the INHIBITION is -28.8%. Under `Cc1nc(Cc2ccccc2)nc2sc(C(=O)O)c(C)c12` stands 53.1%; under `Cc1ccccc1CCC1CCCN(C(=O)Cc2cc(=O)[nH]c(N)n2)C1` (stereo unspecified), -33%; under `COc1ccc(C(NCc2ccc(C#N)cc2)C2CC2)cc1` (stereo unspecified), -22.3%. Under `CN1CCN(C(=O)COCc2nc(-c3ccncc3)no2)CC1` stands 11.4%; under `Cc1ccc(NC2CCN(C(=O)c3c(C)nn(C)c3Cl)CC2)nn1`, 1.45%; under `CC(=O)N1CC2(CCCN(Cc3ccc(Cl)cc3)C2)Cc2ccccc21` (stereo unspecified), 49.1%. As for `CC(=O)c1ccc(N2CCC(CO)(CCOc3ccccc3)CC2)nc1`, the INHIBITION is given as 95.1%.

Take `Cc1nc(CN2CCC3(CC2)NC(=O)CC3c2ccccc2)cs1` (stereo unspecified): the INHIBITION turned out to be 34.1%.
